# From the supplement of paper PMC10037445
# Values joined by “and” are separate entries in the source; they are usually repeats but may differ in a detail not shown here. Equal entries are not always repeated. The full ranking holds about 2,900 compounds; the median of “NF-kB SEAP reporter activity, fold change vs agonist alone” is about 0.99, and the highest 2% start at about 2.6. What follows is part of a selection rich in the highest values, with near analogues and random picks from the rest.
# Key:
# [1] = system: RAW-Dual; test: NF-kB SEAP reporter activity, fold change vs agonist alone; cytotoxicity flag (confluency mask): not cytotoxic; higher = enhanced NF-kB activity
# Method in brief: (§1)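 After 50 nL of library stock was delivered by pin tool to RAW-Dual macrophages (50,000 cells/well, DMEM, 384-well plates), a PRR agonist was added 1 h later and the plates were kept at 37 °C, 5% CO2. Twenty hours later, IRF was read from supernatant by QuantiLuc luminescence and NF-κB by QuantiBlue absorbance at 620 nm. Reporter activity is stated as fold change over agonist-alone wells. Wells with IncuCyte confluency under 70% of agonist controls in both mask sets were counted as cytotoxic.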
# [2] = system: RAW-Dual; test: NF-kB SEAP reporter activity, fold change vs agonist alone; higher = enhanced NF-kB activity
# Method in brief: as §1
# [3] = system: RAW-Dual; test: NF-kB SEAP reporter activity, fold change vs agonist alone; cytotoxicity flag (confluency mask): cytotoxic (confluency <70% of control); higher = enhanced NF-kB activity
# Method in brief: as §1
# [4] = agonist: ODN 1826 (TLR9) 0.5 ug/mL
# [5] = agonist: Pam2CSK4 (TLR2/6) 0.1 ug/mL
# [6] = agonist: Pam3CSK4 (TLR2/1) 0.1 ug/mL
# [7] = library stock concentration (final ~1000-fold dilution): 10 mM, cytotoxicity flag (confluency mask): not cytotoxic, agonist: Imiquimod (TLR7) […]
# [8] = library stock concentration (final ~1000-fold dilution): 10 mM, cytotoxicity flag (confluency mask): not cytotoxic, agonist: MPLA (TLR4) […]
# [9] = library stock concentration (final ~1000-fold dilution): 10 mM, cytotoxicity flag (confluency mask): cytotoxic (confluency <70% of control), agonist: Imiquimod (TLR7) […]
# [10] = library stock concentration (final ~1000-fold dilution): 10 mM, cytotoxicity flag (confluency mask): cytotoxic (confluency <70% of control), agonist: MPLA (TLR4) […]
structure (smiles),measurement,setting,value
Cc1ccc(CNc2ncnc3ccc(-c4ccc(CO)o4)cc23)o1 (library stock concentration (final ~1000-fold dilution): 10 mM),NF-kB SEAP reporter activity,[1]; agonist: LPS (TLR4) 0.1 ug/mL,1.16
same,NF-kB SEAP reporter activity,[1]; [4],1.35
same,NF-kB SEAP reporter activity,[1]; [5],1.21
same,NF-kB SEAP reporter activity,[1]; [6],1.4
N#Cc1ccc2ncnc(NCCc3ccccc3)c2c1 (library stock concentration (final ~1000-fold dilution): 10 mM),NF-kB SEAP reporter activity,[1]; agonist: LPS (TLR4) 0.1 ug/mL,2.76
same,NF-kB SEAP reporter activity,[1]; [4],1.15
same,NF-kB SEAP reporter activity,[1]; [5],1.51
same,NF-kB SEAP reporter activity,[1]; [6],1.76
Cc1ccc(CNc2ncnc3ccc(-c4ccc(CO)o4)cc23)o1,NF-kB SEAP reporter activity,[2]; [7],1.07
same,NF-kB SEAP reporter activity,[2]; [8],1.24
Nc1ccc2ncnc(NCCc3ccc(Oc4ccccc4)cc3)c2c1,NF-kB SEAP reporter activity,[2]; [7],1.46
Nc1ccc2ncnc(NCCc3ccc(Oc4ccccc4)cc3)c2c1 (library stock concentration (final ~1000-fold dilution): 10 mM),NF-kB SEAP reporter activity,[1]; agonist: LPS (TLR4) 0.1 ug/mL,1.57 and 1.15
same,NF-kB SEAP reporter activity,[1]; [5],0.752 and 0.456
same,NF-kB SEAP reporter activity,[1]; [6],1.02 and 0.73
N#Cc1ccc2ncnc(NCCc3ccccc3)c2c1,NF-kB SEAP reporter activity,[2]; [7],0.984
same,NF-kB SEAP reporter activity,[2]; [8],1.59
O=C(Nc1ccc(Cl)cc1)c1cc2ccccc2cc1OP(=O)(O)O,NF-kB SEAP reporter activity,[2]; [7],0.877
same,NF-kB SEAP reporter activity,[2]; [8],1.04
O=C(Nc1ccc(Cl)cc1)c1cc2ccccc2cc1OP(=O)(O)O (library stock concentration (final ~1000-fold dilution): 10 mM),NF-kB SEAP reporter activity,[1]; agonist: LPS (TLR4) 0.1 ug/mL,1.08
same,NF-kB SEAP reporter activity,[1]; [4],0.965
same,NF-kB SEAP reporter activity,[1]; [5],0.931
same,NF-kB SEAP reporter activity,[1]; [6],0.763
N=C(N)NCCCC1NC(=O)C(CCCCN)NC(=O)C(Cc2ccccc2)NC(=O)C(CC(=O)O)NC(=O)CNC1=O.O=C(O)C(F)(F)F (stereo not drawn) (library stock concentration (final ~1000-fold dilution): 10 mM),NF-kB SEAP reporter activity,[1]; agonist: LPS (TLR4) 0.1 ug/mL,1.07
same,NF-kB SEAP reporter activity,[1]; [4],0.955
same,NF-kB SEAP reporter activity,[1]; [5],1.13
same,NF-kB SEAP reporter activity,[1]; [6],0.988
N=C(N)NCCCC1NC(=O)C(CCCCN)NC(=O)C(Cc2ccccc2)NC(=O)C(CC(=O)O)NC(=O)CNC1=O.O=C(O)C(F)(F)F (stereo not drawn),NF-kB SEAP reporter activity,[2]; [7],0.934
same,NF-kB SEAP reporter activity,[2]; [8],1.07
COc1ncc(-c2cc(-c3ncc(CN4CC(C)OC(C)C4)o3)c3cn[nH]c3c2)cc1NS(C)(=O)=O (stereo not drawn) (library stock concentration (final ~1000-fold dilution): 10 mM),NF-kB SEAP reporter activity,[3]; agonist: LPS (TLR4) 0.1 ug/mL,5.18
same,NF-kB SEAP reporter activity,[3]; [4],0.639
same,NF-kB SEAP reporter activity,[3]; [5],1.01
same,NF-kB SEAP reporter activity,[3]; [6],1.39
COc1ncc(-c2cc(-c3ncc(CN4CC(C)OC(C)C4)o3)c3cn[nH]c3c2)cc1NS(C)(=O)=O (stereo not drawn),NF-kB SEAP reporter activity,[2]; [9],0.604
same,NF-kB SEAP reporter activity,[2]; [10],2.18
CCN(CC)Cc1cc(Nc2ccnc3cc(Cl)ccc23)ccc1O.Cl.Cl.O.O (library stock concentration (final ~1000-fold dilution): 10 mM),NF-kB SEAP reporter activity,[1]; agonist: LPS (TLR4) 0.1 ug/mL,0.419
same,NF-kB SEAP reporter activity,[1]; [4],0.184
same,NF-kB SEAP reporter activity,[1]; [5],0.719
same,NF-kB SEAP reporter activity,[1]; [6],0.633
CN(CCNCc1cn(Cc2ccc(Cl)cc2)nn1)CCNc1ccnc2cc(Cl)ccc12.O=C(O)C(F)(F)F (library stock concentration (final ~1000-fold dilution): 10 mM),NF-kB SEAP reporter activity,[3]; agonist: LPS (TLR4) 0.1 ug/mL,2.67
same,NF-kB SEAP reporter activity,[3]; [4],0.269
same,NF-kB SEAP reporter activity,[3]; [5],1.18
same,NF-kB SEAP reporter activity,[3]; [6],1.87
CCN(CCO)CCCC(C)Nc1ccnc2cc(Cl)ccc12.O=S(=O)(O)O (stereo not drawn) (library stock concentration (final ~1000-fold dilution): 10 mM water),NF-kB SEAP reporter activity,[1]; agonist: LPS (TLR4) 0.1 ug/mL,1.41
same,NF-kB SEAP reporter activity,[1]; [4],0.252
same,NF-kB SEAP reporter activity,[1]; [5],0.864
same,NF-kB SEAP reporter activity,[1]; [6],0.763
CCN(CCO)CCCC(C)Nc1ccnc2cc(Cl)ccc12.O=S(=O)(O)O (stereo not drawn),NF-kB SEAP reporter activity,"[2]; library stock concentration (final ~1000-fold dilution): 10 mM water, cytotoxicity flag (confluency mask): not cytotoxic, agonist: Imiquimod (TLR7) […]",0.389
same,NF-kB SEAP reporter activity,"[2]; library stock concentration (final ~1000-fold dilution): 10 mM water, cytotoxicity flag (confluency mask): not cytotoxic, agonist: MPLA (TLR4) […]",1.3
CN(CCNCc1cn(Cc2ccc(Cl)cc2)nn1)CCNc1ccnc2cc(Cl)ccc12.O=C(O)C(F)(F)F,NF-kB SEAP reporter activity,[2]; [9],1.52
same,NF-kB SEAP reporter activity,[2]; [10],2.19
Cc1ccc(NCCN(C)CCNc2ccnc3cc(Cl)ccc23)c2c(=O)c3ccccc3sc12,NF-kB SEAP reporter activity,"[2]; library stock concentration (final ~1000-fold dilution): 2 mM, cytotoxicity flag (confluency mask): not cytotoxic, agonist: Imiquimod (TLR7) […]",0.907
same,NF-kB SEAP reporter activity,"[2]; library stock concentration (final ~1000-fold dilution): 2 mM, cytotoxicity flag (confluency mask): not cytotoxic, agonist: MPLA (TLR4) […]",1.05
CCN(CC)Cc1cc(Nc2ccnc3cc(Cl)ccc23)ccc1O.Cl.Cl.O.O,NF-kB SEAP reporter activity,[2]; [7],0.244
same,NF-kB SEAP reporter activity,[2]; [8],0.82
CN(CCNc1ccnc2cc(Cl)ccc12)CCNc1ccnc2cc(Cl)ccc12.Cl.Cl.Cl (library stock concentration (final ~1000-fold dilution): 10 mM),NF-kB SEAP reporter activity,[3]; agonist: LPS (TLR4) 0.1 ug/mL,4.28
same,NF-kB SEAP reporter activity,[3]; [4],0.547
same,NF-kB SEAP reporter activity,[3]; [5],1.63
same,NF-kB SEAP reporter activity,[3]; [6],2.17
Cc1ccc(NCCN(C)CCNc2ccnc3cc(Cl)ccc23)c2c(=O)c3ccccc3sc12 (library stock concentration (final ~1000-fold dilution): 2 mM),NF-kB SEAP reporter activity,[1]; agonist: LPS (TLR4) 0.1 ug/mL,1.45
same,NF-kB SEAP reporter activity,[1]; [4],1.04
same,NF-kB SEAP reporter activity,[1]; [5],0.845
same,NF-kB SEAP reporter activity,[1]; [6],1.06
CN(CCNc1ccnc2cc(Cl)ccc12)CCNc1ccnc2cc(Cl)ccc12.Cl.Cl.Cl,NF-kB SEAP reporter activity,[2]; [9],0.958
same,NF-kB SEAP reporter activity,[2]; [10],2.39
Cc1cc2ncc(C(=O)NCC(C)(C)NCC(=O)N3CCCC3C#N)cn2n1 (stereo not drawn),NF-kB SEAP reporter activity,[2]; [7],0.977
same,NF-kB SEAP reporter activity,[2]; [8],1.04
Cc1cc2ncc(C(=O)NCC(C)(C)NCC(=O)N3CCCC3C#N)cn2n1 (stereo not drawn) (library stock concentration (final ~1000-fold dilution): 10 mM),NF-kB SEAP reporter activity,[1]; agonist: LPS (TLR4) 0.1 ug/mL,1.57
same,NF-kB SEAP reporter activity,[1]; [4],0.997
same,NF-kB SEAP reporter activity,[1]; [5],0.911
same,NF-kB SEAP reporter activity,[1]; [6],0.96
COc1ccccc1Nc1nc(-c2sc(NC(C)=O)nc2C)cs1,NF-kB SEAP reporter activity,[2]; [7],0.623
same,NF-kB SEAP reporter activity,[2]; [8],0.687
COc1ccccc1Nc1nc(-c2sc(NC(C)=O)nc2C)cs1 (library stock concentration (final ~1000-fold dilution): 10 mM),NF-kB SEAP reporter activity,[1]; agonist: LPS (TLR4) 0.1 ug/mL,0.496
same,NF-kB SEAP reporter activity,[1]; [4],0.464
same,NF-kB SEAP reporter activity,[1]; [5],0.318
same,NF-kB SEAP reporter activity,[1]; [6],0.245
CC(C)(OC1OC(CO)C(O)C(O)C1O)C1Cc2cc3ccc(=O)oc3cc2O1 (stereo not drawn),NF-kB SEAP reporter activity,[2]; [7],1.21
same,NF-kB SEAP reporter activity,[2]; [8],1.19
CC(C)(OC1OC(CO)C(O)C(O)C1O)C1Cc2cc3ccc(=O)oc3cc2O1 (stereo not drawn) (library stock concentration (final ~1000-fold dilution): 10 mM),NF-kB SEAP reporter activity,[1]; agonist: LPS (TLR4) 0.1 ug/mL,1.14
same,NF-kB SEAP reporter activity,[1]; [4],1.31
same,NF-kB SEAP reporter activity,[1]; [5],1.27
same,NF-kB SEAP reporter activity,[1]; [6],1.48
Cl.O=C1C2CCCCC2C(=O)N1CCCCN1CCN(c2nsc3ccccc23)CC1 (stereo not drawn) (library stock concentration (final ~1000-fold dilution): 10 mM),NF-kB SEAP reporter activity,[1]; agonist: LPS (TLR4) 0.1 ug/mL,0.671
same,NF-kB SEAP reporter activity,[1]; [4],0.536
same,NF-kB SEAP reporter activity,[1]; [5],0.848
same,NF-kB SEAP reporter activity,[1]; [6],0.888
Cl.O=C1C2CCCCC2C(=O)N1CCCCN1CCN(c2nsc3ccccc23)CC1 (stereo not drawn),NF-kB SEAP reporter activity,[2]; [8],0.868
Cc1n[nH]c2ccc(-c3cncc(OCC(N)Cc4ccccc4)c3)cc12 (stereo not drawn) (library stock concentration (final ~1000-fold dilution): 10 mM),NF-kB SEAP reporter activity,[1]; agonist: LPS (TLR4) 0.1 ug/mL,0.198
same,NF-kB SEAP reporter activity,[1]; [4],0.962
same,NF-kB SEAP reporter activity,[1]; [5],0.447
same,NF-kB SEAP reporter activity,[1]; [6],1.01
Cc1n[nH]c2ccc(-c3cncc(OCC(N)Cc4ccccc4)c3)cc12 (stereo not drawn),NF-kB SEAP reporter activity,[2]; [7],0.904
same,NF-kB SEAP reporter activity,[2]; [8],0.967
C=CC1(C)CC(OC(=O)CSCCN(CC)CC)C2(C)C(C)CCC3(CCC(=O)C32)C(C)C1O.O=C(O)/C=C/C(=O)O (stereo not drawn) (library stock concentration (final ~1000-fold dilution): 10 mM),NF-kB SEAP reporter activity,[1]; agonist: LPS (TLR4) 0.1 ug/mL,1.37
same,NF-kB SEAP reporter activity,[1]; [4],0.712
same,NF-kB SEAP reporter activity,[1]; [5],0.821
same,NF-kB SEAP reporter activity,[1]; [6],0.841
C=CC1(C)CC(OC(=O)CSCCN(CC)CC)C2(C)C(C)CCC3(CCC(=O)C32)C(C)C1O.O=C(O)/C=C/C(=O)O (stereo not drawn),NF-kB SEAP reporter activity,[2]; [8],1.13
